Screen size: about 5,500 compounds; about 2,000 (36%) were called active. Roughly 18% stayed inconclusive and do not appear here. Rule as the data show it: active = normalized growth mostly below about 0.91 (no sharp cut-off); inconclusive = no clear call, values can overlap the other calls; inactive = mostly above about 0.92. Some of the results follow.
Test: chemical genetic growth profiling, strain panel (AID 1159580);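 also: tested at 20 µM; growth read once vehicle control cultures reached saturation at 30 °C; 1 = growth at the plate median or of vehicle wells; lower values mean less growth of the strain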
Conditions: S. cerevisiae deletion strains, growth OD

Measured: normalized growth

O=C1OC(Nc2ccccc2SCc2ccccc2Cl)c2ccccc21 (stereo unspecified)
active: locus YLR113W, strain HOG1, active compounds read low 0.832
inactive: locus YAR019C, strain CDC15, active compounds read low 0.985 | locus YBL105C, strain PKC1, active compounds read low 0.977 | locus YBR135W, strain CKS1, active compounds read low 0.97 | locus YBR136W, strain MEC1, active compounds read low 0.973 | locus YBR160W, strain CDC28, active compounds read low 0.981 | locus YDL017W, strain CDC7, active compounds read low 0.989 | locus YDL028C, strain MPS1, active compounds read low 0.984 | locus YDL101C, strain DUN1, active compounds read low 0.971 | locus YDL108W, strain KIN28, active compounds read low 0.977 | locus YDL132W, strain cdc53, active compounds read low 0.962 | locus YDL214C, strain PRR2, active compounds read low 0.903 | locus YDR052C, strain DBF4, active compounds read low 0.989 | locus YDR054C, strain cdc34, active compounds read low 0.98 | locus YDR226W, strain ADK1, active compounds read low 0.965 | locus YDR477W, strain SNF1, active compounds read low 0.928 | locus YER123W, strain YCK3, active compounds read low 0.89 | locus YER133W, strain GLC7, active compounds read low 0.897 | locus YFL009W, strain cdc4, active compounds read low 0.97 | locus YFL029C, strain CAK1, active compounds read low 0.971 | locus YFR003C, strain YPI1, active compounds read low 0.983 | locus YFR019W, strain FAB1, active compounds read low 0.886 | locus YFR028C, strain CDC14, active compounds read low 0.967 | locus YGR040W, strain KSS1, active compounds read low 0.899 | locus YGR052W, strain FMP48, active compounds read low 0.87 | locus YGR092W, strain DBF2, active compounds read low 0.855 | locus YHR030C, strain SLT2, active compounds read low 0.867 | locus YHR079C, strain IRE1, active compounds read low 0.905 | locus YHR082C, strain KSP1, active compounds read low 0.948 | locus YHR205W, strain SCH9, active compounds read low 0.798 | locus YIL147C, strain SLN1, active compounds read low 0.977 | locus YJL095W, strain BCK1, active compounds read low 0.814 | locus YJL128C, strain PBS2, active compounds read low 0.937 | locus YJL157C, strain FAR1, active compounds read low 0.905 | locus YJR016C, strain ILV3, active compounds read low 0.98 | locus YJR066W, strain TOR1 (second series), active compounds read low 0.846 | locus YJR066W, strain TOR1, active compounds read low 0.914 | locus YKL048C, strain ELM1, active compounds read low 0.963 | locus YKL067W, strain YNK1, active compounds read low 0.908 | locus YKL101W, strain HSL1, active compounds read low 0.907 | locus YKL193C, strain SDS22, active compounds read low 0.979 | locus YKL203C, strain TOR2, active compounds read low 0.93 | locus YLR133W, strain CKI1, active compounds read low 0.899 | locus YLR403W, strain SFP1, active compounds read low 0.83 | locus YML070W, strain DAK1, active compounds read low 0.903 | locus YMR001C, strain CDC5, active compounds read low 0.98 | locus YMR205C, strain PFK2 (second series), active compounds read low 0.912 | locus YMR277W, strain FCP1, active compounds read low 0.979 | locus YNL006W, strain LST8, active compounds read low 0.975 | locus YNL020C, strain ARK1, active compounds read low 0.916 | locus YNL161W, strain CBK1, active compounds read low 0.976 | locus YNL183C, strain NPR1, active compounds read low 0.909 | locus YNL207W, strain RIO2, active compounds read low 0.968 | locus YNL222W, strain SSU72, active compounds read low 0.974 | locus YNL307C, strain MCK1 (second series), active compounds read low 0.862 | locus YOL078W, strain AVO1, active compounds read low 0.97 | locus YOL136C, strain PFK27, active compounds read low 0.854 | locus YOR061W, strain CKA2, active compounds read low 0.888 | locus YOR119C, strain RIO1, active compounds read low 0.964 | locus YOR231W, strain MKK1, active compounds read low 0.895 | locus YOR329C, strain SCD5, active compounds read low 0.984 | locus YPL031C, strain PHO85, active compounds read low 0.912 | locus YPL153C, strain RAD53, active compounds read low 0.934 | locus YPL204W, strain HRR25, active compounds read low 0.882 | locus YPL209C, strain IPL1, active compounds read low 0.978 | locus YPL256C, strain CLN2, active compounds read low 0.953 | locus YPR025C, strain CCL1, active compounds read low 0.984 | locus YPR106W, strain ISR1, active compounds read low 0.976 | locus YPR111W, strain DBF20, active compounds read low 0.955 | strain NNK1, active compounds read low 0.971 | strain TSCII, active compounds read low 0.965
